Test [1] is described as follows: TOX21_p53_BLA_p2_viability: Viability Assessment in the Tox21 HCT-116 p53 Agonism Beta-lactamase Assay, Phase 2 (AID 2283591).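 Also: compound exposure lasted 16 h at 37 °C; actives lower the ATP signal meaning cytotoxicity.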 The essentials:
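HCT116 p53-bla cells, 4000/well, dosed after 5 h plating (217-fold dilution of DMSO stocks) and incubated 16 h at 37C. Viability taken as cellular ATP by CellTiter-Glo luminescence after 30 min RT; signal loss marks cytotoxicity.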

Test [2] has as its target Cellular tumor antigen p53 (Homo sapiens) (UniProt P04637). Kind of test: TOX21_p53_BLA_p2_ratio: Tox21 HCT-116 p53 Agonism Beta-lactamase Assay, Ratio, Phase 2 (AID 2283592). The gist of the method:
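DMSO-normalized, positive-direction endpoint derived from the 460 nm/530 nm FRET ratio in HCT116 p53 beta-lactamase reporter cells exposed 16 h at 37C and loaded with CCF4-AM for 2 h.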

Test [3] is described as follows: TOX21_p53_BLA_p3_viability: Viability Assessment in the Tox21 HCT-116 p53 Agonism Beta-lactamase Assay, Phase 3 (AID 2283593).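 Also: cells exposed to compound for 16 h before reading.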 The essentials: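 HCT116 cells, 4000/well, dosed 5 h after plating by pin transfer (217-fold dilution from DMSO stock) and incubated 16 h at 37C, 5% CO2. Viability read as ATP luminescence with CellTiter-Glo after 30 min at room temperature.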

For test [4], the target named is Cellular tumor antigen p53 (Homo sapiens) (UniProt P04637). Nature of the test: TOX21_p53_BLA_p3_ratio: Tox21 HCT-116 p53 Agonism Beta-lactamase Assay, Ratio, Phase 3 (AID 2283596). The gist of the method:
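Cells were seeded at 4000/well, rested 5 h at 37C, then dosed with DMSO compound solutions (217-fold dilution) for 16 h. CCF4-AM substrate was loaded for 2 h at room temperature, and the 460/530 nm emission ratio was fitted for gain of signal versus DMSO.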

Test [5] is described as follows: TOX21_p53_BLA_p4_viability: Viability Assessment in the Tox21 HCT-116 p53 Agonism Beta-lactamase Assay, Phase 4 (AID 2283597).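 Also: hits lower the luminescence signal meaning cytotoxicity.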 The gist of the method: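 In this multiplexed secondary endpoint, HCT116 cells (4000 per well, compound at 5 h, 16 h treatment) received CellTiter-Glo after the beta-lactamase read. Luminescence after 30 min RT reflects ATP, and falling signal marks cytotoxicity.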

Test [6] is described as follows: TOX21_p53_BLA_p5_viability: Viability Assessment in the Tox21 HCT-116 p53 Agonism Beta-lactamase Assay, Phase 5 (AID 2283600). The essentials: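 Here cell health was gauged by ATP levels in wells holding 4000 cells, each treated 16 h with DMSO-delivered compounds at 217-fold dilution; reduced luminescence marked toxicity.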
In test [7] the target is Cellular tumor antigen p53 (Homo sapiens) (UniProt P04637). Nature of the test: TOX21_p53_BLA_p5_ratio: Tox21 HCT-116 p53 Agonism Beta-lactamase Assay, Ratio, Phase 5 (AID 2283599). The gist of the method: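 HCT-116 p53-bla cells (4000/well) plated 5 h, dosed with compound (217-fold DMSO dilution) for 16 h at 37 C; CCF4-AM substrate 2 h at room temperature. Activity is the 460/530 nm emission ratio (405 nm excitation), fitted in gain-of-signal direction versus DMSO.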

The target is the same in test [8]. Nature of the test: TOX21_p53_BLA_p4_ratio: Tox21 HCT-116 p53 Agonism Beta-lactamase Assay, Ratio, Phase 4 (AID 2283601). The essentials:
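HCT-116 p53 beta-lactamase reporter cells (4000/well) preincubated 5 h, then compound (217-fold dilution of DMSO stock) for 16 h at 37C. CCF4-AM substrate added 2 h at room temperature; 460/530 nm emission ratio fitted upward versus DMSO.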

Molecules are shown by their SMILES. Results filed as inconclusive are left out. Activity calls are given as the source filed them. The calls were made as follows: active = hit-call score of the fitted dose curve at least 0.9, where 1 is the maximum; inconclusive = response in the unintended direction; inactive = score below 0.9.

Chain of Cellular tumor antigen p53 (Homo sapiens) (P04637 whole entry, looked up): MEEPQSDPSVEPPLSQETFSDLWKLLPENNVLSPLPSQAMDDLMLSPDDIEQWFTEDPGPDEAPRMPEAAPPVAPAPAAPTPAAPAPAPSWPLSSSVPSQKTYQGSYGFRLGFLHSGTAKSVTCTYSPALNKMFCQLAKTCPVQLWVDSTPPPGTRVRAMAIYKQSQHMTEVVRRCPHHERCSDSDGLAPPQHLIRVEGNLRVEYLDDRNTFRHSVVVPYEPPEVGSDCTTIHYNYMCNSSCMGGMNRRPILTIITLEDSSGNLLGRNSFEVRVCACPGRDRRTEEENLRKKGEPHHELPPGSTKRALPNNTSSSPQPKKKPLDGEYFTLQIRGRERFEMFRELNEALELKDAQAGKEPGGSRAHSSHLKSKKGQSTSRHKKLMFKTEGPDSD

Take `C[S+](C)CCC(N)C(=O)O` (stereo not drawn): the call in test [1], in test [2], in test [3], in test [4], in test [5] and in test [6] was inactive.
In the case of `O=C(c1ccccc1)c1cc(Cl)ccc1O`, the result in test [1], in test [2], in test [3], in test [4], in test [5] and in test [7] was inactive. Also, in test [8], the result was inactive.
As for `O=C(O)CCCCCC(=O)O`, the compound was classed as inactive in test [1], in test [2], in test [3], in test [4], in test [5] and in test [6]. Also, in test [8], the outcome was inactive.
On to `C=C[C@]1(C)C[C@@H](OC(=O)CSC(C)(C)CNC(=O)[C@H](N)C(C)C)[C@]2(C)[C@H](C)CC[C@]3(CCC(=O)[C@H]32)[C@@H](C)[C@@H]1O`, for which the outcome in test [1], in test [2], in test [3], in test [4], in test [5] and in test [6] was inactive. The outcome in test [8] was inactive.
As to `Cc1ccc2c(n1)Oc1ccc(C(C)C(=O)OCC(=O)N(C)C)cc1C2` (stereo not drawn), the result in test [1], in test [2], in test [3], in test [4], in test [5] and in test [6] was inactive.
As to `Cn1cc(NC(=O)c2cc(NC(=O)c3cc(NC=O)cn3C)cn2C)cc1C(=O)NCCC(=N)N`, the compound was classed as inactive in test [1], in test [2], in test [3], in test [4], in test [5] and in test [7]. For the same compound, in test [8], the result was inactive.
Regarding `C[N+]1(C)CCC(=C(c2ccccc2)c2ccccc2)CC1`, the result in test [1], in test [2], in test [3], in test [4], in test [5] and in test [6] was inactive.
As to `CNCCCCOc1ccccc1Cc1ccccc1`, the compound was classed as inactive in test [1], in test [2], in test [3], in test [4] and in test [6]. For the same compound, the AC50 in test [5] is 36.4 µM (active).
Regarding `CC(C)(C)c1ccc(C(=O)CCCN2CCC(OC(c3ccccc3)c3ccccc3)CC2)cc1`, the outcome in test [1], in test [2], in test [5] and in test [6] was inactive. The AC50 in test [3] was 31.1 µM (active); in test [4], 34.6 µM (active).

Broadly, the AC50 is the concentration at which the activity in the assay is half-maximal.

The values above are taken from PubChem BioAssay (EPA / NIEHS).
